Several values for one entry are separate records, joined by “and”; a condition that tells them apart may be missing. Equal entries are not always repeated. The source holds several records for some structures; these can differ, active in one and inactive in another. Activity calls are given as the source filed them. Where a call stands in place of a potency, no number is given. Unless noted, calls come from the whole dose curve; as a rule, active = well fitted curve in the direction sought with a large enough effect in the repeat runs; inconclusive = weak or mixed curves; inactive = no such curve, though single readings can be large; an effect the other way counts as inactive or inconclusive.
Columns and labels:
[1] = qHTS assay to identify small molecule antagonists of the glucocorticoid receptor (GR) signaling pathway - cell viability counter screen (AID 720693); note: nearly all actives have a fitted effect of over 55% in size
[2] = qHTS assay for identifying genotoxic compounds that show differential cytotoxicity against isogenic chicken DT40 cell lines with known DNA damage response pathways - wild type cell line (AID 743012); note: nearly all actives have a fitted effect of over 60% in size
Summary of the method: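 Endpoint: CellTiter-Glo luminescence, 30 min RT. Cells: wild type DT40, 300/well. Exposure: compounds in DMSO, 40 h, 37 C/5% CO2, after ~0.5 h pre-incubation.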

[3] = qHTS assay for identifying genotoxic compounds that show differential cytotoxicity against isogenic chicken DT40 cell lines with known DNA damage response pathways - Rev3 mutant cell line (AID 743014); note: nearly all actives have a fitted effect of over 55% in size; note: potency is the fitted concentration of half-maximal effect
[4] = qHTS assay for identifying genotoxic compounds that show differential cytotoxicity against isogenic chicken DT40 cell lines with known DNA damage response pathways - Rad54/Ku70 mutant cell line (AID 743015); note: nearly all actives have a fitted effect of over 60% in size; note: potency is the fitted concentration of half-maximal effect
[5] = qHTS assay to identify small molecule antagonists of the androgen receptor (AR) signaling pathway - cell viability counter screen (AID 743033; note: nearly all actives have a fitted effect of over 45% in size)
[6] = qHTS assay to identify small molecule antagonists of the androgen receptor (AR) signaling pathway using the MDA cell line - cell viability counter screen (AID 743041; note: nearly all actives have a fitted effect of over 45% in size)
Summary of the method: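 qHTS viability read-out; MDA-kb2 AR-luc; R1881-stimulated; 16 h exposure at 37C, 0% CO2; CellTiter-Fluor, 30 min; fluorescence intensity.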

[7] = qHTS assay to identify small molecule antagonists of the thyroid receptor (TR) signaling pathway - cell viability counter screen (AID 743064); note: nearly all actives have a fitted effect of over 50% in size; note: potency is the fitted concentration of half-maximal effect
Summary of the method: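 GH3.TRE-Luc rat pituitary cells dosed after 4 hr plating, co-stimulated with T3 at 1 nM final, incubated 23.5 h at 37 C. Viability measured in the same wells by CellTiter-Fluor fluorescence after 30 min further at 37 C.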

[8] = qHTS assay to identify small molecule antagonists of the thyroid receptor (TR) signaling pathway (AID 743065); note: series mostly up to about 70 µM; nearly all actives have a fitted effect of over 55% in size
Summary of the method: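 GH3.TRE-Luc rat pituitary cells carrying two TR response elements driving luciferase were plated for 4 h, given compound plus 1 nM T3 (final), and incubated 23.5 h at 37 C. ONE-Glo luminescence measured reporter inhibition; CellTiter-Fluor fluorescence tracked cytotoxicity.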

[9] = system: thyroid hormone receptor (rat, GH3 cells); test: qHTS assay to identify small molecule agonists of the thyroid receptor (TR) signaling pathway (AID 743066; calls by dose curve)
[10] = qHTS assay to identify small molecule antagonists of the estrogen receptor alpha (ER-alpha) signaling pathway - cell viability counter screen (AID 743074; calls by dose curve; note: nearly all actives have a fitted effect of over 45% in size)
[11] = qHTS assay to identify small molecule antagonists of the estrogen receptor alpha (ER-alpha) signaling pathway using the BG1 cell line - cell viability counter screen (AID 743081);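 note: compound given together with 17beta-estradiol as the ER stimulus; nearly all actives have a fitted effect of over 45% in size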; note: potency is the fitted concentration of half-maximal effect
[12] = biological target: Aromatase (Homo sapiens) (UniProt P11511); test: qHTS assay to identify aromatase inhibitors (AID 743083); note: series mostly up to about 70 µM; nearly all actives have a fitted effect of over 55% in size
Sequence of Aromatase (Homo sapiens) (P11511 whole entry, looked up): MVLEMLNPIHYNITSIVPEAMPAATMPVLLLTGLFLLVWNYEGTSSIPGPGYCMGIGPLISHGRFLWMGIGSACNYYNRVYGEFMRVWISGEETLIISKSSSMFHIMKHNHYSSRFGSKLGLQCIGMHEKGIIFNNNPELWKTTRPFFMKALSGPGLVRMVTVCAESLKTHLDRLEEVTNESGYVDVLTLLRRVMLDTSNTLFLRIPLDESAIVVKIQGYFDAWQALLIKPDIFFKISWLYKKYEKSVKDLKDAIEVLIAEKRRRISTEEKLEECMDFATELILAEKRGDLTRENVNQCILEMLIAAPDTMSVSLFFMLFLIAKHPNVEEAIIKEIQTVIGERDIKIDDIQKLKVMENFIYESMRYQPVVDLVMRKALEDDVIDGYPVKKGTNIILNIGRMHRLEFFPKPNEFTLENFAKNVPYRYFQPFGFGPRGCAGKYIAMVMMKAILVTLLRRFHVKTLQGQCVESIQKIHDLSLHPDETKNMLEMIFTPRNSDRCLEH

[13] = biological target: Estrogen receptor (Homo sapiens) (UniProt P03372); test: qHTS assay to identify small molecule antagonists of the estrogen receptor alpha (ER-alpha) signaling pathway (AID 743069; active = well fitted curve in the direction sought with a large enough effect in the signal ratio in the repeat runs, not every such curve was filed as active; inconclusive = weak or mixed curves, or effect the other way; inactive = no such curve, though single readings can be large or run the other way; the % refers to the signal ratio; note: potency is the fitted concentration of half-maximal effect)
Sequence of Estrogen receptor (Homo sapiens) (P03372 whole entry, looked up): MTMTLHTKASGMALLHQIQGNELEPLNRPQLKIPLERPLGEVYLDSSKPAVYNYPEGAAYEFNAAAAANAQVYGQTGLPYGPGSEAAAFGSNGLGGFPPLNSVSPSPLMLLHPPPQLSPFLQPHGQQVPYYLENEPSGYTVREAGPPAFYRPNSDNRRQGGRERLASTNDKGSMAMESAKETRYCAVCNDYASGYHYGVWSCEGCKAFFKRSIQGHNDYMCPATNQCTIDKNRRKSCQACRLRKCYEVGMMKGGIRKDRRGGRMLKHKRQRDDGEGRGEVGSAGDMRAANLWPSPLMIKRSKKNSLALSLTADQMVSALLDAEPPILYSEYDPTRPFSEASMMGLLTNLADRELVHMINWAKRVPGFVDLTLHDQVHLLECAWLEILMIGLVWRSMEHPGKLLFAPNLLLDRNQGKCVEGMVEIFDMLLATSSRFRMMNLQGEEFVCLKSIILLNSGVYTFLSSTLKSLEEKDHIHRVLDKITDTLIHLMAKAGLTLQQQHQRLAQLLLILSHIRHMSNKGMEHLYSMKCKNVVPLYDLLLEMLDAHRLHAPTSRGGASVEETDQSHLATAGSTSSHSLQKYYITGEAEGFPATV
Summary of the method: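 Screening used a UAS-driven beta-lactamase reporter integrated into HEK293 cells expressing ER-alpha, stimulated with 17beta-estradiol alongside test compounds over 18 hr at 37C; signal came from LiveBLAzer B/G FRET fluorescence.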

[14] = biological target: Estrogen receptor (Homo sapiens) (UniProt P03372); test: qHTS assay to identify small molecule agonists of the estrogen receptor alpha (ER-alpha) signaling pathway (AID 743075; calls by dose curve; note: potency is the fitted concentration of half-maximal effect)
[15] = biological target: Estrogen receptor (Homo sapiens) (UniProt P03372); test: qHTS assay to identify small molecule agonists of the estrogen receptor alpha (ER-alpha) signaling pathway using the BG1 cell line (AID 743079); note: nearly all actives have a fitted effect of over 20% in size; note: potency is the fitted concentration of half-maximal effect
[16] = qHTS assay to identify small molecule antagonists of the estrogen receptor alpha (ER-alpha) signaling pathway using the BG1 cell line (AID 743080; calls by dose curve; note: nearly all actives have a fitted effect of over 25% in size; note: potency is the fitted concentration of half-maximal effect)
Summary of the method: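 Antagonist mode: compounds in DMSO were pinned onto BG1-Luc-4E2 cells alongside 17beta-estradiol agonist, incubated 21.5 h, and ERE-driven luciferase measured with ONE-Glo. Cytotoxicity was multiplexed using CellTiter-Fluor fluorescence.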

[17] = biological target: Androgen receptor (Homo sapiens) (UniProt P10275); test: qHTS assay to identify small molecule antagonists of the androgen receptor (AR) signaling pathway (AID 743035; active = well fitted inhibition curve with a large enough effect in the signal ratio in the repeat runs, not every such curve was filed as active; inconclusive = weak or mixed curves, or effect the other way; inactive = no such curve, though single readings can be large or run the other way; the % refers to the signal ratio)
Sequence of Androgen receptor (Homo sapiens) (P10275 whole entry, looked up): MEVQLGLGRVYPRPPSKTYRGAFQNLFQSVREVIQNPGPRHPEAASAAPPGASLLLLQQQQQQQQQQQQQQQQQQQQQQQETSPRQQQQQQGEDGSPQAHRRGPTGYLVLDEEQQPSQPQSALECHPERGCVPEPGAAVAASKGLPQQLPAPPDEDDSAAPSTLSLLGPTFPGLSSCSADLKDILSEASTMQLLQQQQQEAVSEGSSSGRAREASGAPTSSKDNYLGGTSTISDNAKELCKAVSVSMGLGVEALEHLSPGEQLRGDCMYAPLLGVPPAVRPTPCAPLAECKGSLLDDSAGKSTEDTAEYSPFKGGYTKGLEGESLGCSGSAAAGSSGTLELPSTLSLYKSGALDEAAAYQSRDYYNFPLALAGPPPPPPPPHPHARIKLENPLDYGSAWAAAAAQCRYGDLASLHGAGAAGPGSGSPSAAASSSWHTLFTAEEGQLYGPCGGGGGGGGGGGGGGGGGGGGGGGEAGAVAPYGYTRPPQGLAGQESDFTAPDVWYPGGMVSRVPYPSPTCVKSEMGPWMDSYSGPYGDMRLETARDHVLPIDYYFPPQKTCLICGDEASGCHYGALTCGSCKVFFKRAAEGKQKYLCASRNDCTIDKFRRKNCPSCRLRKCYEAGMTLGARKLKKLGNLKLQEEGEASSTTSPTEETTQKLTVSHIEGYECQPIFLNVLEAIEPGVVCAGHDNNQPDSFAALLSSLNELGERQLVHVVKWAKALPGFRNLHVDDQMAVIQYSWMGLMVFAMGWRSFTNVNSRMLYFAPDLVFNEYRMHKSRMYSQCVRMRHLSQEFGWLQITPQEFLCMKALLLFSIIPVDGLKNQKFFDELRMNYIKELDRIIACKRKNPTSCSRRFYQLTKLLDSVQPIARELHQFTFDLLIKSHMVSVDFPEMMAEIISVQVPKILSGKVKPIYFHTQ
Summary of the method: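 R1881 agonist challenge of a HEK293 UAS-beta-lactamase AR reporter line in the presence of compound (16 h, 37C); signal taken as FRET fluorescence after 2 h with LiveBLAzer B/G substrate at room temperature.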

[18] = biological target: Androgen receptor (Homo sapiens) (UniProt P10275); test: qHTS assay to identify small molecule agonists of the androgen receptor (AR) signaling pathway using the MDA cell line (AID 743040; note: nearly all actives have a fitted effect of over 20% in size)
Summary of the method: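 Agonist activity is measured as luciferase luminescence in human MDA-kb2 cells whose MMTV reporter responds to both AR and GR. Compounds in DMSO incubate 16 h at 37C, 0% CO2, and ONE-Glo is read after 30 min.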

[19] = biological target: Androgen receptor (Homo sapiens) (UniProt P10275); test: qHTS assay to identify small molecule antagonists of the androgen receptor (AR) signaling pathway using the MDA cell line (AID 743042; note: nearly all actives have a fitted effect of over 55% in size)
Summary of the method: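 MDA-kb2 cells (human breast carcinoma, stably carrying an MMTV-luciferase reporter responsive to AR and GR) were plated at 3,000 cells/well and preincubated 5 hr at 37C, then given compound plus R1881 agonist for 16 h. ONE-Glo luminescence was read.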

| SMILES | Potency [1] | Potency [2] | Potency [3] | Potency [4] | outcome [5] | Potency [6] | Potency [7] | Potency [8] | outcome [9] | outcome [10] | Potency [11] | Potency [12] | Potency [13] | Potency [14] | Potency [15] | Potency [16] | Potency [17] | Potency [18] | Potency [19] |
| --- | --- | --- | --- | --- | --- | --- | --- | --- | --- | --- | --- | --- | --- | --- | --- | --- | --- | --- | --- |
| Cn1cnc2c1c(=O)[nH]c(=O)n2C | inactive | inactive | inactive | inactive | inactive | inactive | inactive | inactive | inactive | inactive | inactive | inactive | – | – | – | – | – | – | – |
| N[C@@H](Cc1c[nH]c2ccc(O)cc12)C(=O)O | inactive | – | inactive | inactive | inactive | inactive | inactive | inactive | inactive | inactive | inactive | inactive | inactive | inactive | inactive | inactive | – | – | – |
| CCCCCCCCOc1ccc(C(=O)c2ccccc2)c(O)c1 | inactive | – | inactive and 61.1 µM (active) | inactive and 68.6 µM (active) | inactive | inactive | inactive | inactive | inactive | inactive | inactive | inactive | inactive | inactive | inactive | 12.3 µM (active) and 12.2 µM (active) | – | – | – |
| COc1ccc(C(=O)c2ccccc2)c(O)c1 | inactive | – | inactive | – | inactive | inactive | inactive | inactive | inactive | inactive | inactive | inactive | – | 27.1 µM [fluorescent] (active) and 55 µM [activator] (active) | 23.7 µM (active) and 60.1 µM (active) and 34.4 µM (active) | – | inactive | inactive | inactive |
| CCCCNC(=O)NS(=O)(=O)c1ccc(N)cc1 | inactive | – | inactive | inactive | inactive | inactive | inactive | inactive | inactive | inactive | inactive | inactive | – | – | – | – | – | – | – |
| CCCCC/C(C=O)=C\c1ccccc1 | inactive | – | inactive | inactive | inactive | inactive | inactive and 61.2 µM (active) | inactive | inactive | inactive | inactive | inactive | – | – | – | – | – | – | – |
| Nc1ccc(N=Nc2ccccc2)c(N)n1 | inactive | – | 4.22 µM (active) | 7.5 µM (active) | inactive | inactive | 21.1 µM (active) and 34.6 µM (active) | – | – | inactive | 23.7 µM (active) and 54.8 µM (active) | inactive | 49.2 µM [inhibitor] (active) | 13.4 µM [inconclusive] (active) and inactive | 2.11 µM (active) and 2.45 µM (active) and 2.17 µM (active) | – | – | – | – |
| Cc1cccc2ccccc12 | inactive | – | inactive | inactive | inactive | inactive | inactive | inactive | inactive | inactive | inactive | inactive | inactive | inactive | inactive | inactive | – | – | – |
